This passage reports relative cell viability results from the supplement of paper PMC9492666.

One experiment relates to HCC1937. The experiment can be described thus: relative cell viability, compound + erastin, vs DMSO (fraction of DMSO control); higher = less growth inhibition. As to conditions: 72 h.
For the next experiment, the system named is MDA-MB-231. The description is as above. As to conditions: 72 h.

Where a name gives a salt, the structure may show the parent alone.
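Further: viability read by CCK-8 kit in 96-well plates, part of a combination screen pairing lipid-metabolism-targeting compounds with erastin.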

For `CCc1ccc(N(CC(C)C)S(=O)(=O)c2ccc(OCC3CCOCC3)c(CO)c2)cc1` + CCOc1ccccc1-n1c(C(C)N2CCN(C(=O)COc3ccc(Cl)cc3)CC2)nc2ccccc2c1=O [erastin], the figures for the relative cell viability with HCC1937 and with MDA-MB-231 were 0.508 and 0.604, respectively.
On the same counts, the results for `CCOC(=O)N1c2ccc(C(F)(F)F)cc2[C@@H](N(Cc2cc(C(F)(F)F)cc(C(F)(F)F)c2)C(=O)OC)C[C@H]1CC` [Torcetrapib] + CCOc1ccccc1-n1c(C(C)N2CCN(C(=O)COc3ccc(Cl)cc3)CC2)nc2ccccc2c1=O [erastin] are 0.66 and 0.823.
On the same counts, the results for `CCC1C(O)C2C3CCC(C(C)CCO)C3(C)CCC2C2(C)CCC(O)CC12` (centres undefined) + CCOc1ccccc1-n1c(C(C)N2CCN(C(=O)COc3ccc(Cl)cc3)CC2)nc2ccccc2c1=O [erastin] are 0.656 and 0.58.
With `N=C(N)NC(=N)NCCc1ccccc1` [Phenformin hydrochloride] + CCOc1ccccc1-n1c(C(C)N2CCN(C(=O)COc3ccc(Cl)cc3)CC2)nc2ccccc2c1=O [erastin], the relative cell viability in the experiment with HCC1937 was determined as 0.756; with MDA-MB-231 it was 0.999.
As for `CCCCCC=CC(=O)CCc1ccc(O)c(OC)c1` [6-Shogaol] + CCOc1ccccc1-n1c(C(C)N2CCN(C(=O)COc3ccc(Cl)cc3)CC2)nc2ccccc2c1=O [erastin], the relative cell viability in the experiment with HCC1937 amounted to 0.639; in the experiment on MDA-MB-231, 0.559.
On the same counts, the results for `Cc1ccc(C)c(OCCCC(C)(C)C(=O)O)c1` [Gemfibrozil] + CCOc1ccccc1-n1c(C(C)N2CCN(C(=O)COc3ccc(Cl)cc3)CC2)nc2ccccc2c1=O [erastin] are 0.688 and 0.941.
On the same counts, the results for `CN1CC(O)C2=C/C(=N/NC(N)=O)C(=O)C=C21` (centres undefined) [Carbazochrome] + CCOc1ccccc1-n1c(C(C)N2CCN(C(=O)COc3ccc(Cl)cc3)CC2)nc2ccccc2c1=O [erastin] are 0.484 and 0.682.
